Compound activity from PubChem.
Rows were chosen to be rich in hits. Some 7.2% of all compounds tested hit in one or more screens of this group.
NIH3T3 tox = Cytotoxic Profiling in NIH 3T3 Cell Line of Diverse Libraries Using Quantitative High-Throughput Screening. NIH 3T3 viability, CellTiter-Glo ATP luminescence, 48-72 h. Potency, µM (highest dose often 96.7 µM), most hits filed as inhibitors. hit rate 4.3% among 94,000. AID 1345082, 2018; further: nearly all actives have a fitted effect of over 55% in size
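Mouse fibroblast NIH 3T3 cells, 400 per well, received compound via pintool and were incubated for 48 or 72 hr prior to CellTiter-Glo ATP luminescence measurement.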
HEK293 tox = Cytotoxic Profiling in HEK 293 Cell Line of Diverse Libraries Using Quantitative High-Throughput Screening. HEK 293 viability, ATP luminescence (CellTiter-Glo), 48-72 h. Potency, µM (titrated, usually from 115 µM), usual class: inhibitors. hit rate 6.6% among 94,000. AID 1345083, 2018; further: nearly all actives have a fitted effect of over 60% in size
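Luminescence from cellular ATP, measured with CellTiter-Glo, indicates HEK 293 viability. Cells plated at 250 cells/well are treated with compound for 48 or 72 hr at 37 degree Celsius before reagent addition.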
SNCA expr inh = Primary qHTS assay for inhibitors of alpha-synuclein gene (SNCA) expression. Potency, µM (highest dose often 57.2 µM), hits mostly inhibitors. HEK-293 SNCA-luciferase knock-in, luminescence, 24 h. AID 1671194, 2021. hit rate 0.17% among 140,000; further: nearly all actives have a fitted effect of over 45% in size
Luciferase inh = Firefly luciferase inhibition profiling of diverse chemical library using quantitative high-throughput screening. Luciferin 4-monooxygenase (Photinus pyralis), P08659. purified P. pyralis luciferase, luminescence, biochemical. Potency, µM (series often up to 115 µM), usual class: inhibitors. hit rate 2.5% among 76,000; further: nearly all actives have a fitted effect of over 65% in size
Target sequence (P08659 whole entry, looked up): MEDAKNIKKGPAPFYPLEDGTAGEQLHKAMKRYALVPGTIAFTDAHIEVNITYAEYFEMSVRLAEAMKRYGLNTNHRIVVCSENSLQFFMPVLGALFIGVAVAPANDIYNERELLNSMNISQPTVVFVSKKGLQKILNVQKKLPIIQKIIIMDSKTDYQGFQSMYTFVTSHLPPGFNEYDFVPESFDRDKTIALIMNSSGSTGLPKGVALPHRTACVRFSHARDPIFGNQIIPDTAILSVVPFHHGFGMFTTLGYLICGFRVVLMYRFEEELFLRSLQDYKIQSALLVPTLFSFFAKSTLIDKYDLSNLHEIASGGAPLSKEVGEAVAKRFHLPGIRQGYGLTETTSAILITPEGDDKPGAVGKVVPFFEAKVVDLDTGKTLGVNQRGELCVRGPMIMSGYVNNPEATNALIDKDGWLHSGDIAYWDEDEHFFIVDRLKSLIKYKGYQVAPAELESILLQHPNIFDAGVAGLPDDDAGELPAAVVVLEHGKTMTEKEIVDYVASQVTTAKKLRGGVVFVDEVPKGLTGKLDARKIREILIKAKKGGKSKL
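Inhibitors were tested against purified firefly luciferase in a biochemical, low-substrate format (both substrates at 10uM) and luminescence measured with a CCD imager.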
SNCA viab count = GF-AFC viability counterscreen for inhibitors of alpha-synuclein gene (SNCA) expression. Potency, µM (top dose mostly 57.1 µM), hits mostly cytotoxic. HEK-293-SNCA-luc viability, GF-AFC fluorescence, 24 h. hit rate 0.12% among 150,000; further: nearly all actives have a fitted effect of over 30% in size
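HEK-293-SNCA-luc cells (1500/well) plated 24 h, then exposed 24 h to a dilution series; GF-AFC added 30 min at 37C, fluorescence 405/540 nm; normalised to medium-only and DMSO wells, Hill fit.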
hNpr1 antagonist = Natriuretic polypeptide receptor (hNpr1) antagonism - Primary qHTS | Atrial natriuretic peptide receptor 1 (Homo sapiens), P16066 | HEK293 hNpr1 GloSensor cGMP, ANP-stimulated luminescence | Potency, µM (titrated, usually from 46.3 µM), usual class: inhibitors | AID 1347048, 2019 | hit rate 1.6% among 76,000; calls by dose curve; further: nearly all actives have a fitted effect of over 60% in size
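Compound pre-incubated 30 min at room temperature on GloSensor-loaded HEK293 cells stably carrying hNpr1 and the pGS-40F cGMP biosensor. Stimulation uses hNppA at 0.1 nM final; luminescence is taken at baseline and 20 min post-agonist.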
NPR1 antag cnf = Natriuretic polypeptide receptor (hNpr1) antagonism - Confirmation. HEK293 hNpr1 cGMP GloSensor luminescence, ANP-stimulated. shares compounds with hNpr1 antagonist. Potency, µM (titrated, usually from 57.6 µM), hits mostly inhibitors. hit rate 76% among 1,400; calls by dose curve; further: nearly all actives have a fitted effect of over 70% in size
Npr2 selectivity = Natriuretic polypeptide receptor (hNpr2) antagonism - Subtype selectivity assay; shares compounds with hNpr1 antagonist; HEK293 hNpr2 GloSensor cGMP luminescence, CNP-stimulated; Potency, µM (titrated, usually from 57.6 µM), hits mostly inhibitors; hit rate 67% among 1,400; calls by dose curve; further: nearly all actives have a fitted effect of over 70% in size
FLuc counter = Natriuretic polypeptide receptor (hNpr1) antagonism - Confirmation firefly luciferase (FLuc) inhibition counterscreen | shares compounds with hNpr1 antagonist | purified FLuc enzyme, luminescence, Km substrate | Potency, µM (titrated, usually from 57.6 µM), most hits filed as inhibitors | hit rate 0.7% among 1,400; further: series mostly up to about 58 µM
GloSensor ctrl = Natriuretic polypeptide receptor (hNpr1) antagonism - Counterscreen GloSensor control cell line; shares compounds with hNpr1 antagonist; HEK293 GloSensor cGMP, SNP-stimulated, luminescence; Potency, µM (titrated, usually from 57.6 µM), most hits filed as inhibitors; hit rate 69% among 1,400; AID 1347051, 2019; calls by dose curve; further: nearly all actives have a fitted effect of over 70% in size
A number is an active result; 0 = inactive; ? = inconclusive; - = not tested or not shown. Unless noted, the call rests on the fitted dose curve; in most records, active means well fitted curve in the direction sought with a large enough effect; inconclusive means small, poorly fitted or top-dose-only effect, or another doubt; inactive means no such curve, though single readings can be large; an effect the other way counts as inactive or inconclusive.

SMILES | NIH3T3 tox | HEK293 tox | SNCA expr inh | Luciferase inh | SNCA viab count | hNpr1 antagonist | NPR1 antag cnf | Npr2 selectivity | FLuc counter | GloSensor ctrl
COC(=O)C1=C(C)N=C2SC=C(CC(=O)N3CCCCC3)N2C1c1ccc(Cl)cc1 (configuration not stated) | 0 | ? | 0 | 0 | 0 | ? | ? | ? | 0 | 0
Cc1cccn2c(CNC3CCC4(CCNCC4)CC3)cnc12 | 0 | 0 | 0 | 0 | 0 | 0 | - | - | - | -
O=C(c1cccnc1)N1CCC(N2C(=O)C3(CCCCC3)C2c2ccncc2)CC1 (configuration not stated) | 0 | 0 | 0 | - | 0 | - | - | - | - | -
Cc1ccc(C)c(CN2C(=O)NC3(CCN(C(=O)Cc4cccc(F)c4)CC3)C2=O)c1 | ? | ? | 0 | 0 | 0 | ? | ? | ? | 0 | ?
O=C(NCc1ccc(F)cc1)c1nc2sccn2c1-c1ccncc1 | ? | ? | 0 | - | 0 | - | - | - | - | -
O=C(CCC1CCCC1)N1CCC2(CC1)CC(N(C(=O)c1ccccc1)C1CC1)CCO2 (configuration not stated) | ? | ? | 0 | 0 | 0 | ? | ? | 0 | 0 | ?
O=C1COc2ccc(OCc3ccc(F)cc3)nc2CN1CCOc1ccccc1 | ? | ? | 0 | 0 | 0 | 32µM | 35µM | 35µM | 0 | 28µM
Cc1cc(C(=O)NC(C)c2cnc(N3CCCCCCC3)nc2C)n[nH]1 (configuration not stated) | ? | ? | 0 | 0 | 0 | 10µM | 21.7µM | 24.3µM | 0 | 21.7µM
CCn1cc(C(=O)N[C@@H]2CN(Cc3ccccc3)C[C@H]2CN(C)C)cn1 | 0 | 0 | 0 | 0 | 0 | 0 | - | - | - | -
CCN(Cc1ccncc1)C(=O)CC(c1ccccc1)c1ccc2c(c1)OCO2 (configuration not stated) | 0 | ? | 0 | 0 | ? | ? | ? | 13.7µM | 0 | 0
Cc1cccc2c1nc1n2[C@@H](CNS(=O)(=O)Cc2ccccc2)COC1 | ? | ? | 0 | 0 | ? | 35µM | 28µM | 28µM | 0 | 28µM
COCCNC(=O)c1cc(-c2ccc(F)cc2)nc2c1cnn2C | ? | ? | 0 | - | 0 | - | - | - | - | -
Cc1ccc(NC(=O)[C@H]2CCC[C@H]2NC(=O)c2cnc(C)cn2)cc1 | 0 | 0 | 0 | ? | 0 | 0 | - | - | - | -
Cc1ccc(NC(=O)CCC2CCN(S(=O)(=O)c3ccccc3C)CC2)cc1F | ? | 0 | 0 | 0 | 0 | ? | ? | ? | 0 | ?
CC(C)(C)CC(=O)N[C@H]1C[C@@H](Cc2cc(COc3ccccc3)on2)C1(C)C | ? | ? | ? | 0 | ? | 14µM | 13µM | 16µM | 0 | 14µM
COc1cccc(N2C(=O)NC(=NC3CCCCC3)C23CCN(Cc2ccsc2)CC3)c1 | 0 | 0 | 0 | - | 0 | - | - | - | - | -
COc1ccc(C(=O)Nc2ccc(-c3noc([C@@H]4CCCN4CC4CCCCC4)n3)cn2)cc1 | ? | 45µM | 0 | 0 | 0 | 10µM | 6.9µM | 12µM | 0 | 12µM
CC(C)NC(=O)c1ccc2oc(-c3ccncc3)nc2c1 | 0 | ? | 0 | - | 0 | - | - | - | - | -
O=C(NCc1cccc(C(F)(F)F)c1)c1nc2sccn2c1-c1ccccc1 | ? | ? | 0 | - | 0 | - | - | - | - | -
Cc1ccc(NC(=O)C2CCN(C(=O)N3CC4CC(C3)[C@H]3CCCC(=O)N3C4)CC2)cc1 (some centres not stated) | 0 | 0 | 0 | 0 | 0 | 0 | - | - | - | -
CN(CCc1noc(C2CC2)n1)c1ncncc1C(=O)O | 0 | 0 | 0 | 0 | 0 | 0 | - | - | - | -
Cc1nn2c(c1-c1ccccc1Oc1ccccc1)N(Cc1ccc(C(=O)O)cc1)CCC2 | 25.1µM | 44.7µM | ? | 0 | ? | 2.82µM | ? | ? | 0 | ?
COc1cccc(-c2noc(CC3CCN(C(=O)c4cc(Cl)ccc4F)CC3)n2)c1 | ? | ? | ? | 0 | ? | 8.91µM | 12.2µM | 19.3µM | 0 | 13.7µM
CC1(C)[C@H](Cc2cc(CN3CCN(c4ccccc4)CC3)on2)C[C@@H]1NC(=O)NCc1ccccc1 | ? | 25µM | ? | 0 | 0 | 11µM | 22µM | ? | 0 | 17µM
Cc1nnc(CN2CCC3(C2)C(=O)N(C)C(=O)N3C)o1 (configuration not stated) | 0 | 0 | 0 | - | 0 | - | - | - | - | -
O=C(Cc1cccc(F)c1)N1CCC2(CC1)NC(=O)N(Cc1ccccc1Cl)C2=O | ? | ? | 0 | 0 | 0 | ? | ? | 0 | 0 | 0
O=C(C1CC1)N1CCC(Oc2cnc3c(ccn3-c3cncnc3)c2)CC1 | ? | ? | 0 | 0 | 0 | 0 | - | - | - | -
COc1ccc(-c2cc3c(=O)n(CCNC(=O)c4ccc(C)c(F)c4)ccn3n2)cc1 | 0 | 0 | 0 | 0 | 0 | 0 | - | - | - | -
C=CCN(C)C(=O)CC1COc2ccc(C(=O)N(C)C)cc2N1C (configuration not stated) | 0 | 0 | 0 | 0 | 0 | 0 | 0 | 0 | 0 | 0
